Experimental data: article PMC5700166
Where a chain is given by its changes, count along the chain named.

Experiments:
Test in all cases: protein-binding microarray (PBM); PBM: ~300 nM protein, 6 mM HEPES pH 7.8, 80 mM KCl, 0.5 mM EDTA, 0.5 mM EGTA, 6% glycerol, 35 ng/ul poly-dIdC, 1% milk, 1 h, room temperature; Ap Aiptasia and Nv Nematostella (sea anemones) / Co Capsaspora / Aq Amphimedon (sponge) / Dm Drosophila / Hu human; RHD is the Rel homology domain; high values mean tight binding
Settings in all cases: dsDNA, one strand shown
GST-Ap-NF-kB RHD = target: T1, GST-Ap-NF-kB RHD (Exaiptasia pallida (Aiptasia), UniProt A0A913YAJ5 2-422)
T1 sequence: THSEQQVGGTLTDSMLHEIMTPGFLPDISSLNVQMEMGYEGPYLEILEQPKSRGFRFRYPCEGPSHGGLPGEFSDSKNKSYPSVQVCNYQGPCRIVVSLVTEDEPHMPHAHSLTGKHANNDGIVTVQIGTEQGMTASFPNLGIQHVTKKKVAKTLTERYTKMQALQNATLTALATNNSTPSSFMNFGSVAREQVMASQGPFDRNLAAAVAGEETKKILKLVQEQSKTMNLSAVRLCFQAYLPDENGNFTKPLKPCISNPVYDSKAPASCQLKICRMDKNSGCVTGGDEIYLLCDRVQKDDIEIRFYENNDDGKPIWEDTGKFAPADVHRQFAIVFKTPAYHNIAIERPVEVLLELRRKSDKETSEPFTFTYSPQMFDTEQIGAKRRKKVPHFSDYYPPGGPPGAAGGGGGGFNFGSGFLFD

[1] = target: T2, GST-Nv-NF-kB (Cys allele) (Nematostella vectensis, UniProt E5G601 2-411)
T2 sequence: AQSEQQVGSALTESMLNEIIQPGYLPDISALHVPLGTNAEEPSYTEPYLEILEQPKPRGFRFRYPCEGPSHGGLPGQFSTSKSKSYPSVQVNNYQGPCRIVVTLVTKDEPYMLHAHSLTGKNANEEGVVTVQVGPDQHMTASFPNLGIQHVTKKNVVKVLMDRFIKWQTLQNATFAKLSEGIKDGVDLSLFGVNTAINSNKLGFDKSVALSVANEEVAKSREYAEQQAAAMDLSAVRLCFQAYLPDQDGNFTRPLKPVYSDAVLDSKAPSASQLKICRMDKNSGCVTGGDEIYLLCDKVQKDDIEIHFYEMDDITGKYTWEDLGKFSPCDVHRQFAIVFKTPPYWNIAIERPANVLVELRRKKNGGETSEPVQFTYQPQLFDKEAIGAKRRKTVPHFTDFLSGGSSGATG

[2] = target: T3, GST-Nv-NF-kB (Ser allele) (Nematostella vectensis, UniProt A7UNT2 2-411)
T3 sequence: T2 sequence with Q21R, C66S, S207N, E215Q, V217A, E225K, A268E, D399E

GST-Co-NF-kB = target: T4, GST-Co-NF-kB (Capsaspora owczarzaki, UniProt F1ARL5 200-546)
T4 sequence: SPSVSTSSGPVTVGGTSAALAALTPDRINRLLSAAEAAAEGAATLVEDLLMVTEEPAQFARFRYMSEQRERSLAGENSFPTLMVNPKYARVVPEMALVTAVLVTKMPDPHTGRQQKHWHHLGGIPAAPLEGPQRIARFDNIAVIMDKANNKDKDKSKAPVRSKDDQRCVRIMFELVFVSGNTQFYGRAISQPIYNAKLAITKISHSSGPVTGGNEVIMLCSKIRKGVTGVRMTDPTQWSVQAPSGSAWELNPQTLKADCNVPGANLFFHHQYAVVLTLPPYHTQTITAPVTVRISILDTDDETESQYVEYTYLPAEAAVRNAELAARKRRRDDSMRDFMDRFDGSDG

GST-Dm-Relish = target: T5, GST-Dm-Relish (Drosophila melanogaster, UniProt Q94527 99-473)
T5 sequence: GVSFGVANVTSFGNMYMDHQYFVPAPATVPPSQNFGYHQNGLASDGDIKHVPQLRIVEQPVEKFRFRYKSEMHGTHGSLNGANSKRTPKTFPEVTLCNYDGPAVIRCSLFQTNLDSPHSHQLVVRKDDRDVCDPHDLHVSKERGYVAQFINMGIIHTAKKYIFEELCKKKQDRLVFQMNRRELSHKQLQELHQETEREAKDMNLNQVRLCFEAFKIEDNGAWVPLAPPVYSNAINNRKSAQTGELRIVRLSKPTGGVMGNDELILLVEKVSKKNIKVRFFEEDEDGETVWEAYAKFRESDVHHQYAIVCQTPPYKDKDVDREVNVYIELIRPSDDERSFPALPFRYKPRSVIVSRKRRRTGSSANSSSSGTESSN

GST-Aq-NF-kB = target: T6, GST-Aq-NF-kB (Amphimedon queenslandica, UniProt A9Y5G7 2-389)
T6 sequence: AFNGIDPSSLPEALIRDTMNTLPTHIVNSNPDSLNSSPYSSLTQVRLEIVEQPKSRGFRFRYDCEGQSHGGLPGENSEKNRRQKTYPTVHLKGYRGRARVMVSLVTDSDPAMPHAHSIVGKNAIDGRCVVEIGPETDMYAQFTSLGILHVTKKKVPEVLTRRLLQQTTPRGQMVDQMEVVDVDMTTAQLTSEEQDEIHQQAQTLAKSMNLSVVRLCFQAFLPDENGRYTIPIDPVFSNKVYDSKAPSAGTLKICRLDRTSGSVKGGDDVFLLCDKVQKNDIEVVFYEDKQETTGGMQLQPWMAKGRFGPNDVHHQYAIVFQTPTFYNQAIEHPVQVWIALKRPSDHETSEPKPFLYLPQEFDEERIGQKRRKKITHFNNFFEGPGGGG

GST-Hu-p50 = GST-Hu-p50 (Homo sapiens, UniProt P19838 7-356)
Sequence of GST-Hu-p50 (P19838 7-356): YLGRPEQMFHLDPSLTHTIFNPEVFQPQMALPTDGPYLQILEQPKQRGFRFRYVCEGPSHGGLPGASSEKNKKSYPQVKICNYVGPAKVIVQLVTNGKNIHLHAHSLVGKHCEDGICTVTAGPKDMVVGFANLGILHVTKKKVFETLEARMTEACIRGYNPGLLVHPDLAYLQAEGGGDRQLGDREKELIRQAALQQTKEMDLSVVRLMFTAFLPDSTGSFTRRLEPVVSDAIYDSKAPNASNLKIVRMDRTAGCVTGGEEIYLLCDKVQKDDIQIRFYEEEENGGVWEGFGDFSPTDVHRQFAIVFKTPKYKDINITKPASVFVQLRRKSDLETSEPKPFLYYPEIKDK

Row | Sequence | binding signal (GST-Ap-NF-kB RHD) [z-score] | binding signal [1] [z-score] | binding signal [2] [z-score] | binding signal (GST-Co-NF-kB) [z-score] | binding signal (GST-Dm-Relish) [z-score] | binding signal (GST-Aq-NF-kB) [z-score] | binding signal (GST-Hu-p50) [z-score]
1 | CCGATTAACATCAACCATTCCCCTGATGTTAATCGGGTCTTGATTCGCTTGACGCTGCTG | 5.66 | 6.61 | 7.06 | 4.68 | 1.96 | 4.45 | 4.88
2 | CCGATTAACATCAGGGGATTCGATGATGTTAATCGGGTCTTGATTCGCTTGACGCTGCTG | 5.58 | 5.21 | 7.7 | 2.24 | 3.8 | 3.6 | 5.33
3 | CCGATTAACATCAGGGGGTTCTATGATGTTAATCGGGTCTTGATTCGCTTGACGCTGCTG | 7.12 | 5.57 | 6.75 | 2.36 | 6.97 | 5.33 | 5.89
4 | CCGATTAACATCAGGGGGGTAGATGATGTTAATCGGGTCTTGATTCGCTTGACGCTGCTG | 4.07 | 3.34 | 3.24 | 5.47 | 3.11 | 3.59 | 3.2
5 | CCGATTAACATCAGGCTTTCCCCTGATGTTAATCGGGTCTTGATTCGCTTGACGCTGCTG | 6.49 | 7.29 | 7.71 | 4.87 | 7.38 | 7.22 | 4.79
6 | CCGATTAACATCACGGTATTCCCTGATGTTAATCGGGTCTTGATTCGCTTGACGCTGCTG | 4.35 | 3.63 | 3.91 | 3.34 | 6.53 | 6 | 1.52
7 | CCGATTAACATCAGAGAACCCCCTGATGTTAATCGGGTCTTGATTCGCTTGACGCTGCTG | 7.89 | 6.19 | 6.92 | 2.09 | 7.55 | 6.18 | 6.47
8 | CCGATTAACATCAATTTCCCACCTGATGTTAATCGGGTCTTGATTCGCTTGACGCTGCTG | 2.39 | 3.38 | 3.89 | 2.84 | 1.17 | 2.26 | 2.74
9 | CCGATTAACATCAGGATACCCCCTGATGTTAATCGGGTCTTGATTCGCTTGACGCTGCTG | 7.7 | 4.68 | 4.35 | 4.59 | 5.79 | 6.35 | 5.02
10 | CCGATTAACATCACGAATTTCCCTGATGTTAATCGGGTCTTGATTCGCTTGACGCTGCTG | 4.28 | 5.72 | 6.67 | 4.33 | 2.13 | 5.22 | 4.46
11 | CCGATTAACATCAGGGAACCACCTGATGTTAATCGGGTCTTGATTCGCTTGACGCTGCTG | 6.9 | 5.68 | 4.58 | 1.22 | 9.5 | 6.96 | 5.71
12 | CCGATTAACATCAGGGGATTACATGATGTTAATCGGGTCTTGATTCGCTTGACGCTGCTG | 6.52 | 6.73 | 8.01 | 3.12 | 8 | 5.64 | 5.79
13 | CCGATTAACATCACCCTTTTCCCTGATGTTAATCGGGTCTTGATTCGCTTGACGCTGCTG | 2.88 | 3.25 | 5.61 | 4.6 | 1.52 | 2.91 | 2.59
14 | CCGATTAACATCAGGGAAGTACCTGATGTTAATCGGGTCTTGATTCGCTTGACGCTGCTG | 6.67 | 7.36 | 8.68 | 1.93 | 9.88 | 7.45 | 5.92
15 | CCGATTAACATCAAGACTTCCCCTGATGTTAATCGGGTCTTGATTCGCTTGACGCTGCTG | 6.45 | 7.56 | 7.93 | 5.12 | 7.71 | 6.38 | 5.95
16 | CCGATTAACATCAGGGAATATACTGATGTTAATCGGGTCTTGATTCGCTTGACGCTGCTG | 3.5 | 3.81 | 4.1 | 3.18 | 4.01 | 4.33 | 2.3
17 | CCGATTAACATCAGAGAATTCCCTGATGTTAATCGGGTCTTGATTCGCTTGACGCTGCTG | 5.32 | 7.57 | 7.07 | 2.8 | 4.51 | 6.73 | 5.27
18 | CCGATTAACATCACAGTTTCCCCTGATGTTAATCGGGTCTTGATTCGCTTGACGCTGCTG | 6.64 | 7.28 | 10.3 | 7.74 | 3.35 | 4.9 | 5.61
19 | CCGATTAACATCAGGGACGTCCCTGATGTTAATCGGGTCTTGATTCGCTTGACGCTGCTG | 7.37 | 7.13 | 4.26 | 1.08 | 6.25 | 8.52 | 4.54
